# “And” between values parts separate entries of the source, which are not always exact repeats. Identical values can stand only once. Results filed as inconclusive are left out. Where a call stands in place of a potency, no number is given. The source made the active and inactive calls. Unless noted, calls follow the shape of the full dose curve.
# What was measured:
# [1] = A High-Content qHTS Against Drug Library for the Identification of Small Molecules that Inhibit DYT1 Early Onset Primary Dystonia-Associated Cell Pathology (AID 1645839)
# Outline: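 Induced EGFP-delE TorsinA cells are imaged after 48 h of compound treatment. Punctate fusion-protein distribution gives the %pathology value, while nuclei counts flag toxicity. Wild-type EGFP-hTOR1A cells define the normal pattern.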
# [2] = molecular target: Cytochrome P450 2D6 (Homo sapiens) (UniProt P10635); experiment: Cytochrome P450 family 2 subfamily D member 6 (CYP2D6) small molecule antagonists: luciferase biochemical (cell-free) qHTS assay (AID 1645840; active = well fitted curve in the direction sought with a large enough effect in the repeat runs; an effect the other way counts as inactive or inconclusive; also: nearly all actives have a fitted effect of over 55% in size; also: potency is read from the fitted curve at half-maximal effect)
# Cytochrome P450 2D6 (Homo sapiens), sequence (P10635 whole entry, looked up): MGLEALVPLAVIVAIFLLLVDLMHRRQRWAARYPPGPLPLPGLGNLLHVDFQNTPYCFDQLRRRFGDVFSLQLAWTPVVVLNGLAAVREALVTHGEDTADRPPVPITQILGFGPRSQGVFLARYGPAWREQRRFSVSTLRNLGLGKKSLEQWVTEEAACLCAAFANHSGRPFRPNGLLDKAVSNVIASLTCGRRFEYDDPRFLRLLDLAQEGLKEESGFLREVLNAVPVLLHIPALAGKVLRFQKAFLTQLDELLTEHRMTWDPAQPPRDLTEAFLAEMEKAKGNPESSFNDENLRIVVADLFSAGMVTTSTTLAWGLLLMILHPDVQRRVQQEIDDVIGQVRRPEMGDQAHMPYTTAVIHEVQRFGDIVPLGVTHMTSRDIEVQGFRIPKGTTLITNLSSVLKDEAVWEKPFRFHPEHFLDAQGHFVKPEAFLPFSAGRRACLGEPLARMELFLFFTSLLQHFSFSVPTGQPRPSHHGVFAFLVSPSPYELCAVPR
# Outline: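 P450-Glo CYP2D6 system: proluciferin substrate converted by enzyme to luciferin, read by luminescence proportional to activity. Enzyme-substrate mix with compound 10 min at room temperature, then NADPH regeneration 1 h before detection reagent.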
# [3] = molecular target: Cytochrome P450 2C9 (Homo sapiens) (UniProt P11712); experiment: Cytochrome P450 family 2 subfamily C member 9 (CYP2C9) small molecule antagonists: luciferase biochemical (cell-free) qHTS assay (AID 1645842; active = well fitted curve in the direction sought with a large enough effect in the repeat runs; an effect the other way counts as inactive or inconclusive; also: nearly all actives have a fitted effect of over 55% in size; also: potency is read from the fitted curve at half-maximal effect)
# Cytochrome P450 2C9 (Homo sapiens), sequence (P11712 whole entry, looked up): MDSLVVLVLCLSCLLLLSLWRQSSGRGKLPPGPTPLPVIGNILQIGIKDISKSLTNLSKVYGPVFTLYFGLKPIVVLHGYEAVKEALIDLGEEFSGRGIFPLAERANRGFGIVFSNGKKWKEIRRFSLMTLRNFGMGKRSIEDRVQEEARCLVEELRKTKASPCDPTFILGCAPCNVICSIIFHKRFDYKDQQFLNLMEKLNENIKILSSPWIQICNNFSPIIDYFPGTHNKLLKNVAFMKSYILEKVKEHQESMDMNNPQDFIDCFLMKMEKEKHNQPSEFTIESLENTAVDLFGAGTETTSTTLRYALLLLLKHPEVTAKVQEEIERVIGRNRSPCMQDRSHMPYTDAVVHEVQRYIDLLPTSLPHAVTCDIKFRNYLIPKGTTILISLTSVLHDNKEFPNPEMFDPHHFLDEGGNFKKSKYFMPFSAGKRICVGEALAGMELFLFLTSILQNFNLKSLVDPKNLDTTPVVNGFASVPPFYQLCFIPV
# Outline: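 P450-Glo CYP2C9 system: proluciferin substrate with enzyme in mix containing 0.4% BSA, 10 min at room temperature, then NADPH regeneration solution added and incubated 1 h at 37C. Detection reagent stopped reaction; luminescence read after 20 min as RLU.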
# [4] = Primary qHTS for small molecule stabilizers of the endoplasmic reticulum resident proteome: Secreted ER Calcium Modulated Protein (SERCaMP) assay (AID 1508630; active = well fitted curve in the direction sought with a large enough effect; an effect the other way counts as inactive or inconclusive)
# Outline: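 The SH-SY5Y reporter protocol was run at 3 concentrations up to 38.3 uM (primary) or 11 concentrations (follow-up): 16 h compound, 100 nM thapsigargin for 4 h, then extracellular luciferase luminescence.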
# [5] = Primary qHTS to identify inhibitors of SARS-CoV-2 cell entry (AID 1645846); conditions: activity change, negative = inhibition: at 57.1 µM (top of the series) unless noted; also: nearly all actives have a fitted effect of over 45% in size; also: potency is read from the fitted curve at half-maximal effect
# Outline: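 HEK293-ACE2 (Expi293F, stable hACE2), 1500 cells/well, o/n 37C; cpd 23 nL pin, 1 h; MLV-PP w/ SARS-CoV-2-S (Wuhan-Hu-1, Δ19 C-term); 48 h 37C; Bright-Glo luminescence; normalized vs S-PP and bald PP.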
# [6] = Cytotoxicity counterscreen for inhibitors of SARS-CoV-2 cell entry (AID 1645845); also: nearly all actives have a fitted effect of over 50% in size
# Outline: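 After a 15 min room-temperature ATPLite 1step step, luminescence reflected ATP remaining in HEK293-ACE2 cells exposed to compound for 1 h plus 48 h at 37 C, with percent activity set by cell and no-cell controls.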
# [7] = Confirmatory qHTS to identify inhibitors of SARS-CoV-2 cell entry (AID 1645844); also: potency is read from the fitted curve at half-maximal effect; nearly all actives have a fitted effect of over 45% in size
# Outline: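 Using stable human ACE2 Expi293F cells, compounds preincubated 1 hr before spike pseudoparticle infection; luciferase signal after 48 hr at 37C, 5% CO2, normalised to spike PP and no-fusion-protein PP wells.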
# [8] = VSVG counterscreen qHTS to identify inhibitors of SARS-CoV-2 cell entry (AID 1645847); also: nearly all actives have a fitted effect of over 65% in size; also: potency is read from the fitted curve at half-maximal effect
# Outline: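 Expi293F/hACE2 cells, overnight plating; cpd 1 h, 37C/5% CO2; + VSV-G PP (MLV pseudotyping), 48 h; supernatant removed, Bright-Glo luciferase read. Norm: VSV-G PP and bald PP wells.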
# Papain (Carica papaya) = Papain (Carica papaya) (UniProt P00784); experiment: Primary qHTS assay for inhibitors of the protease papain (AID 1645873; active = well fitted curve in the direction sought with a large enough effect; an effect the other way counts as inactive or inconclusive;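 also: papain turnover of Z-FR-AMC read as the AMC fluorescence gain over 10 min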)
# Papain (Carica papaya), sequence (P00784 whole entry, looked up): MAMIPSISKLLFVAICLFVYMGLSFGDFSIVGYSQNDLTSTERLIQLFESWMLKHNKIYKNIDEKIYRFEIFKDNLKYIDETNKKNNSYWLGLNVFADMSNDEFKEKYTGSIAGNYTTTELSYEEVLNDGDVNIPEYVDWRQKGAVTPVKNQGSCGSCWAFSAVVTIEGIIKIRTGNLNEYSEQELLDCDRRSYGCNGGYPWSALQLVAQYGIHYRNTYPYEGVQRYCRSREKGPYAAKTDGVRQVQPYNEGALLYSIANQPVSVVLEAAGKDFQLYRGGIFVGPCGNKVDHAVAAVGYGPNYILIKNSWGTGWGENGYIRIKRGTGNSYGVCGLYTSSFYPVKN
compound,measurement,setting,value
CN1C(=O)CN=C(c2ccccc2)c2cc(Cl)ccc21,outcome,[1],inactive
C[C@H]1C(=O)O[C@@H]2CCN3CC=C(COC(=O)[C@](C)(O)[C@]1(C)O)[C@H]23,outcome,[1],inactive
same,Potency,[2],inactive
same,Potency,[3],inactive
COCC(=O)N(c1c(C)cccc1C)C(C)C(=O)OC (stereo not drawn),outcome,[1],inactive
same,Potency,[2],inactive
same,Potency,[3],inactive
CC1=C2[C@H]3OC(=O)[C@@H](C)[C@@H]3CC[C@@]2(C)C=CC1=O,outcome,[4],inactive
same,outcome,[1],inactive
same,Potency,[2],inactive
same,Potency,[3],inactive
same,"activity change, negative = inhibition",[5],2.07%
COc1cc(CC(C)N)c(OC)cc1Br (stereo not drawn),outcome,[4],inactive
same,Potency,[2],29.2 µM (active)
same,Potency,[3],inactive
CC(CC(C#N)(c1ccccc1)c1ccccc1)N(C)C (stereo not drawn),Potency,[2],5.61 µM (active)
same,Potency,[3],inactive
CCC1(c2ccccc2)CCC(=O)NC1=O (stereo not drawn),Potency,[2],inactive
O=c1n(Cl)c(=O)n(Cl)c(=O)n1Cl,outcome,[1],inactive
same,Potency,[2],inactive
same,Potency,[3],inactive
same,Potency,[6],inactive
same,"activity change, negative = inhibition",[5],1.05%
CCOC(=O)C1(c2ccccc2)CCN(CCc2ccc(N)cc2)CC1,Potency,[2],1.74 µM (active)
same,Potency,[6],inactive
C[C@@H]1CC[C@H]2[C@@H](C)C(=O)O[C@@H]3O[C@@]4(C)CC[C@@H]1[C@]32OO4,outcome,[1],inactive
same,Potency,[6],inactive
same,"activity change, negative = inhibition",[5],-32%
C[C@H](N)[C@H](O)c1ccc(O)c(O)c1,outcome,[1],inactive
same,Potency,[3],inactive
same,Potency,[6],inactive
same,"activity change, negative = inhibition",[5],-20.4%
CN1C2CCC(C)(C)C1CC(OC(=O)C(O)(c1cccs1)c1cccs1)C2 (stereo not drawn),Potency,[2],13.8 µM (active)
same,Potency,[3],inactive
same,Potency,[6],inactive
Cc1ccc(N=CN(C)C=Nc2ccc(C)cc2C)c(C)c1,outcome,[1],inactive
same,Potency,[3],inactive
same,Potency,[6],inactive
same,"activity change, negative = inhibition",[5],-12.8%
Nc1ccccc1C(=O)OCC(O)CO (stereo not drawn),Potency,[2],inactive
same,Potency,[3],inactive
same,Potency,[6],inactive
same,"activity change, negative = inhibition",[5],-1.98%
COc1ccc(CN2CCNCC2)c(OC)c1OC,outcome,[1],inactive
same,Potency,[6],inactive
same,Potency,[5],inactive
CCCCCCCCCCCCOS(=O)(=O)O,Potency,[2],inactive
same,Potency,[3],inactive
same,Potency,[6],inactive
same,"activity change, negative = inhibition",[5],-9.15%
CC#C[C@]1(O)CC[C@H]2[C@@H]3C[C@H](C)C4=CC(=O)CC[C@]4(C)[C@H]3CC[C@@]21C,Potency,[3],17.4 µM (active)
same,Potency,[7],27.1 µM (active)
same,Potency,[6],inactive
COP(=O)(OC)OC=C(Cl)Cl,outcome,[1],inactive
same,Potency,[2],inactive
same,Potency,[3],inactive
same,Potency,[6],inactive
same,"activity change, negative = inhibition",[5],-2.57%
Cc1nnc2n1-c1sc(CCc3ccc(CC(C)C)cc3)cc1C(c1ccccc1Cl)=NC2C (stereo not drawn),Potency,[2],27.5 µM (active)
same,Potency,[3],15.5 µM (active)
same,Potency,[5],22.4 µM (active)
COc1cc(CC(C)N)cc2c1OCO2 (stereo not drawn),outcome,[1],inactive
same,Potency,[3],inactive
Oc1ccc([C@H]2CNCc3c2ccc(O)c3O)cc1O,Potency,[2],inactive
same,Potency,[3],8.71 µM (active)
same,Potency,[6],inactive
same,"activity change, negative = inhibition",[5],1.13%
c1ccc2c(c1)Sc1ccccc1N2CC1CN2CCC1CC2 (stereo not drawn),Potency,[2],0.123 µM (active)
same,Potency,[3],inactive
same,Potency,[7],4.82 µM (active)
same,Potency,[8],0.383 µM (active)
Cc1c(Cl)c(=O)oc2cc(OP(=O)(OCCCl)OCCCl)ccc12,Potency,[2],1.55 µM (active)
same,Potency,[3],1.23 µM (active)
same,Potency,[6],inactive
same,Potency,[5],inactive
Oc1ccc2[nH]cc(CCCCN3CC=C(c4ccccc4)CC3)c2c1,Potency,[2],0.195 µM (active)
CCC(=O)C(CCN(C)C)(c1ccccc1)c1ccccc1,Potency,[2],5.49 µM (active)
same,Potency,[7],12.1 µM (active)
same,Potency,[6],inactive
same,"activity change, negative = inhibition",[5],-43.2%
same,Potency,[8],3.41 µM (active)
OC(c1ccccc1)(c1ccccc1)C1CCNCC1,outcome,[1],inactive
same,Potency,[3],inactive
CC(C(O)c1ccccc1)N(C)C/C=C/c1ccccc1 (stereo not drawn),outcome,[1],inactive
same,Potency,[2],0.0389 µM (active)
same,Potency,[6],inactive
O=C1NCN(c2ccccc2)C12CCN(CCCOc1ccc(F)cc1)CC2,Potency,[2],0.347 µM (active)
same,Potency,[3],inactive
CN1C(=O)[C@@H](NC(=O)c2cc3ccccc3[nH]2)N=C(c2ccccc2)c2ccccc21,Potency,[2],inactive
same,Potency,[3],2.75 µM (active)
NC(=O)CN1CCCC1=O,outcome,[1],inactive
same,Potency,[2],inactive
same,Potency,[3],inactive
same,Potency,[6],inactive
same,Potency,[5],inactive
same,outcome,Papain (Carica papaya),inactive
CC(C)[N+](C)(CCC(C(N)=O)(c1ccccc1)c1ccccc1)C(C)C,outcome,[1],inactive
same,Potency,[2],1.95 µM (active)
same,Potency,[6],inactive
same,"activity change, negative = inhibition",[5],-0.507%
Clc1ccc(C(OCCN2CCCCC2)c2ccccc2)cc1 (stereo not drawn),Potency,[2],0.049 µM (active)
same,Potency,[3],inactive
same,Potency,[6],inactive
same,Potency,[8],inactive
CCC1(c2cccc(O)c2)CCCCN(C)C1 (stereo not drawn),Potency,[2],13.8 µM (active)
same,Potency,[3],inactive
same,Potency,[6],inactive
same,Potency,[5],inactive
CCc1cc(OC)c(C[C@H](C)N)cc1OC,outcome,[1],inactive
same,Potency,[3],inactive
O=C(CCCN1CCC(n2c(=O)[nH]c3ccccc32)CC1)c1ccc(F)cc1,Potency,[2],6.92 µM (active)
same,Potency,[3],inactive
same,Potency,[6],inactive
same,Potency,[5],inactive
CCN(CC)Cc1nccn1-c1ccc([N+](=O)[O-])cc1C(=O)c1ccccc1Cl,outcome,[1],inactive
same,Potency,[2],1.95 µM (active)
same,Potency,[6],inactive
COP(=S)(OC)Oc1ccc(S(N)(=O)=O)cc1,outcome,[1],inactive
same,Potency,[3],4.36 µM (active)
same,Potency,[6],inactive
C=CC[C@]1(O)CC[C@H]2[C@@H]3CCC4=CC(=O)CCC4=C3C=C[C@@]21C,outcome,[1],inactive
same,Potency,[3],11 µM (active)
same,Potency,[7],15.2 µM (active)
same,Potency,[8],17.1 µM (active)
CCC(=O)O[C@H]1CC[C@H]2[C@@H]3CCC4=CC(=O)CC[C@]4(C)[C@H]3CC[C@]12C,Potency,[2],16.9 µM (active)
same,Potency,[3],24.5 µM (active) and 10.7 µM (active)
same,Potency,[6],inactive
same,Potency,[5],inactive
